{"source": "PubChem BioAssay (NCATS)", "key": {"[1]": {"target": "Calcium and integrin-binding protein 1 (Homo sapiens) (UniProt Q99828)", "sequence (Q99828 whole entry, looked up)": "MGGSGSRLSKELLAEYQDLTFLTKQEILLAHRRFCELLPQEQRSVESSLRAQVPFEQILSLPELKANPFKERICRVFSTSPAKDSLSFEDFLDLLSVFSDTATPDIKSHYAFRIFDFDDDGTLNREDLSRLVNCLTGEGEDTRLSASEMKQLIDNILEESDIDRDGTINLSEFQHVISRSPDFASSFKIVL", "experiment": "Primary qHTS for Identification of Calcium Integrin Binding Protein 1 (CIB1) Competitor (AID 1508620);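 note: GST tagged CIB1 binding a fluorescein labelled alphaIIb integrin peptide tracer; top concentration of the series differs between compounds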", "settings": "CIB1-GST / FITC-alphaIIb peptide fluorescence polarization; series mostly up to 57.7 µM", "summary_of_the_method": "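Fluorescence polarization competition: CIB1-GST (1 uM final) preincubated with compound 15 min at room temperature, then FITC-labeled alphaIIb peptide (100 nM final) added for another 15 min. Polarization read at Ex 480/Em 540.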"}, "[2]": {"experiment": "qHTS to identify inhibitors of the type 1 interferon - major histocompatibility complex class I in skeletal muscle: primary screen against the NCATS Mechanism Interrogation Plate v5.0 (MIPE) Libary (AID 1347411); note: nearly all actives have a fitted effect of over 65% in size; note: potency is the fitted concentration of half-maximal effect", "settings": "iHSKM cells + IFN-b, HiBiT-tagged MHC-I luminescence, 24 h; series mostly up to 45.8 µM", "summary_of_the_method": "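Luminescence from CRISPR HiBit-tagged endogenous HLA-B in human myoblasts reported MHC class I level after 24 h of IFN-beta (4 ng/ml) plus compound. Compounds ran as 11-point 1:3 series, top 46 uM final.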"}}, "note": "Results filed as inconclusive are left out. A call without a number means that no potency is given here. Active and inactive are the calls of the source. Calls come from the whole dose curve; as a rule, active = well fitted curve in the direction sought with a large enough effect; inconclusive = small, poorly fitted or top-dose-only effect, or another doubt; inactive = no such curve, though single readings can be large; an effect the other way counts as inactive or inconclusive.", "data": [{"smiles": "COc1ccc(C=Cc2cc(OC)c(OC)c(OC)c2)cc1O", "values": [{"measurement": "outcome", "setting": "[1]", "result": "inactive"}]}, {"smiles": "c1cc(-c2cnn3cc(-c4ccc(OCCN5CCCCC5)cc4)cnc23)ccn1", "values": [{"measurement": "Potency", "setting": "[2]", "result": "10.4 µM (active)"}, {"measurement": "outcome", "setting": "[1]", "result": "inactive"}]}, {"smiles": "O=c1[nH]c(=O)n(C2CCCO2)cc1F", "note": "(stereo not given)", "values": [{"measurement": "Potency", "setting": "[2]", "result": "inactive"}, {"measurement": "outcome", "setting": "[1]", "result": "inactive"}]}]}
